LANA DNA inh: inhibitors of KSHV C-LANA binding to DNA, primary screen, biochemical, fluorescence polarization, FAM-LBS DNA, MBP-C-LANA, single point. inhibition, % at 9 µM. Kaposi's sarcoma herpesvirus LANA C-terminal domain (residues 932-1162) DNA binding. hit rate 0.078% among 340,000;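 active = highest replicate inhibition at or above 60% at 9 µM, even if other replicates fall short; inactive = all replicates below 60% inhibition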;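 also: 0% = neutral control wells and 100% = 4 µM acridine orange control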
EBNA-1 inhibitor: EBNA-1 DNA-binding inhibitors, primary screen, biochemical, fluorescence polarization | AID 1950, 2009 | hit rate 0.34% among 300,000 | inhibition, % at 14.8 µM; in the data active = inhibition above about 28%
eLon inh: inhibitors of E. coli Lon protease, primary screen, biochemical, fluorescence polarization; inhibition, % at 7.94 µM; purified E. coli Lon protease; P0A9M0; hit rate 0.42% among 360,000; in the data active = inhibition above about 13%, passing the limit was not always enough;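 also: 0% = enzyme with probe and DMSO and 100% = no enzyme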
ZTA DNA inh: counter-screen for EBNA-1 inhibitors: inhibitors of Epstein-Barr virus ZTA; ZTA-DNA binding, fluorescence polarization; inhibition, % at 11 µM; hit rate 0.15% among 320,000; AID 2234; in the data active = inhibition above about 33%
Keap1-Nrf2 PPI: Keap1-Nrf2 protein-protein interaction inhibitors, primary screen, biochemical, fluorescence polarization, single point. Keap1 Kelch-Nrf2 peptide fluorescence polarization, 1536-well. AID 504523, 2011. inhibition, % at 9.4 µM. Kelch-like ECH-associated protein 1 (Homo sapiens), Q14145. hit rate 0.15% among 340,000; in the data active = inhibition above about 12%;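 also: human Keap1 Kelch domain with fluorescein labeled Nrf2 9mer peptide probe; 0% = neutral control wells and 100% = peptide positive control; higher means more block of Keap1 binding to Nrf2 peptide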
Target sequence (Q14145 whole entry, looked up, the tested form may be a part): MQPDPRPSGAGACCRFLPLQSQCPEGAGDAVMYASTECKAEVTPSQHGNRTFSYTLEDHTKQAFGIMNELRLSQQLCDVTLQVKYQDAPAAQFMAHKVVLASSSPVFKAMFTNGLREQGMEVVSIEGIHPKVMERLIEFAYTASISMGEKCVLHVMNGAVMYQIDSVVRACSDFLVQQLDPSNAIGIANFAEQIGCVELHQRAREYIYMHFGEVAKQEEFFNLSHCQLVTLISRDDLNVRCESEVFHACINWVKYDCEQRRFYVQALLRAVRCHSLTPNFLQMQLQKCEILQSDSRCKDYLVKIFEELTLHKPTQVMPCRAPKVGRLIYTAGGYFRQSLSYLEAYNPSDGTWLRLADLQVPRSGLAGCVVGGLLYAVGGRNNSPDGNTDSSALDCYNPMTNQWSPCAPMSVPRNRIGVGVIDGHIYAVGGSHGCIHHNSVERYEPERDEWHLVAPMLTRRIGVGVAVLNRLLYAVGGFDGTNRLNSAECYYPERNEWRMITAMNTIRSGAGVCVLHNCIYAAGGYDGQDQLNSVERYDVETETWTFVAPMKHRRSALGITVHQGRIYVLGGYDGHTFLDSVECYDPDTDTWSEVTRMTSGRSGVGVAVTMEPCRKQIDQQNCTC
EBNA-1 confirm: EBNA-1 DNA-binding inhibitors, retest, confirmation, biochemical, fluorescence polarization, triplicate; shares compounds with EBNA-1 inhibitor; Recombinant EBNA-1 DBD, Cy5-DNA fluorescence polarization; inhibition, % at 14.8 µM; hit rate 35% among 830; AID 2292, 2010;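 active = mean inhibition across replicates above a set limit taken from the earlier primary screen, cut at about 28% in these data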;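 also: plate controls were EBNA-1 protein with DMSO for no effect and wells lacking EBNA-1 for full effect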
ZTA DNA inh trip: EBV Zta DNA binding inhibitors, counter-screen for EBNA-1 inhibitor project, biochemical, fluorescence polarization, triplicate. shares compounds with EBNA-1 inhibitor. Zta-ZRE DNA binding, Cy5 fluorescence polarization. inhibition, % at 11.1 µM. 830 tested, under 10 active. AID 2328, 2010;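 active = mean inhibition over triplicates above a set limit taken from the primary EBNA-1 screen, cut at about 37% in these data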;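 also: purified full length Zta protein with Cy5 labeled ZRE DNA probe; 0% = Zta with DMSO and 100% = wells lacking Zta protein; inhibitors lower polarization by freeing the labeled DNA probe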
The depositor's hits bear a star; . = not tested or not shown. Rows were chosen to be rich in hits. Some 0.85% of all compounds tested hit in one or more screens of this group.

SMILES | LANA DNA inh | EBNA-1 inhibitor | eLon inh | ZTA DNA inh | Keap1-Nrf2 PPI | EBNA-1 confirm | ZTA DNA inh trip
Nc1nnnn1/N=C/c1ccccc1OCc1ccccc1 | -0.7 | 28.8* | -1.0 | 9.5 | -1.4 | 13.9 | -7.8
COc1ccccc1N1C(=O)c2cccc3c(C(=O)O)ccc(c23)C1=O | 0.6 | 2.1 | -0.1 | 5.8 | -5.9 | . | .
O=C(CCn1c(=O)oc2ccccc21)Nc1cccc(Cl)c1 | 0.7 | 36.3* | -10.6 | 25.5 | -0.4 | 2.1 | -2.2
CN(Cc1ccccc1)S(=O)(=O)c1ccc(Cl)c(C(=O)NCc2ccc3c(c2)OCO3)c1 | -1.2 | 37.3* | -0.3 | 10.0 | -1.2 | -7.8 | 4.2
CC(C)N1CC=C2C(C#N)=C(N)C(C#N)(C#N)[C@H](c3ccoc3)[C@H]2C1 | . | 5.3 | . | -22.9 | . | . | .
Cc1ccc(-c2nn3c(-c4ccco4)nnc3c3ccccc23)cc1S(=O)(=O)NCC1CCCO1 (centres undefined) | 0.0 | 85.9* | -7.2 | 1.6 | 3.0 | -4.0 | -5.5
COC(=O)c1cc(NC(=O)C2CCCN(S(=O)(=O)c3c(C)n[nH]c3C)C2)cc(C(=O)OC)c1 (centres undefined) | . | 27.6* | . | -8.8 | . | 18.2 | -0.4
O=c1[nH]c(CN2CCN(S(=O)(=O)c3ccc4ccccc4c3)CC2)nc2ccccc12 | -0.1 | 83.7* | 3.8 | 23.5 | -3.6 | 122.4* | 4.1
CSc1ncccc1C(=O)NC1CC(C)(C)Cc2c1cnn2-c1ccccc1C (centres undefined) | 2.4 | 2.9 | -2.6 | 4.6 | -1.2 | . | .
CCOC(=O)C1CCN(Cc2ccc(Cl)c(Cl)c2)CC1 | 0.4 | 45.5* | -0.7 | 0.9 | -0.5 | 3.7 | 5.1
CCn1c2ccccc2c2cc(NC(=O)COC(=O)c3ccccc3F)ccc21 | 0.2 | 37.1* | -16.7 | 5.7 | -1.5 | 25.2 | -4.1
N#Cc1nc(-c2ccc(Cl)cc2)oc1NCc1cccc2c1OCO2 | 1.2 | 27.8* | -6.7 | 10.3 | -0.9 | 30.0* | 5.2
COc1ccc(NC(=S)NNC(=S)Nc2cccc(C(F)(F)F)c2)cc1 | 0.4 | 169.4* | 14.1 | -3.7 | -4.6 | 83.3* | 1.4
COc1ccc(N(CC(=O)NCc2ccc(F)cc2)C(=O)Cn2nnc(-c3ccc(C)o3)n2)cc1OC | 0.1 | 15.2 | 5.7 | 9.9 | 3.0 | . | .
O=C(c1cccc(-c2ccc(O)cc2)c1)N1CCN(c2ccc(F)cc2)CC1 | -1.2 | 40.4* | 3.2 | -6.1 | -7.1 | 20.4 | -3.3
CCOc1ccc2nc(SCC(=O)NNC(=O)c3ccco3)c(C)cc2c1 | 0.3 | 57.2* | 7.0 | 7.0 | -7.4 | 42.0* | 1.7
Cc1ccc(OCc2nnc(SCC(=O)NCc3ccco3)n2C)cc1 | -1.1 | 3.4 | 8.9 | -21.9 | -4.7 | . | .
O=C(Cn1nc(-c2ccc3c(c2)OCCO3)ccc1=O)Nc1cccc(NC(=O)c2ccccn2)c1 | . | 40.8* | . | 0.6 | . | 43.4* | 12.3
O=C(Nc1ccc(N2CCN(c3ccc(C(F)(F)F)cn3)CC2)nc1)c1cccs1 | -0.2 | 39.2* | 8.7 | 1.7 | -1.8 | 14.3 | -2.9
COc1ccc(NC(C)=O)cc1S(=O)(=O)NC(C)c1ccc(-n2ccnc2)cc1 (centres undefined) | 0.1 | . | -9.3 | -2.9 | -3.4 | . | .
CCC(=O)NC(c1ccc(OC)cc1)c1cc(Cl)c2cccnc2c1O (centres undefined) | 0.3 | 1.0 | -4.1 | 16.4 | -1.2 | . | .
CC(=O)ON1C(C)(C)CC(OC(=O)c2ccccc2)CC1(C)C | 0.1 | -11.2 | -4.7 | -5.8 | -0.2 | . | .
O=C(NCCCCNC(=O)c1ccc(Br)s1)c1ccc(Br)s1 | 1.5 | 46.0* | -7.0 | 25.3 | 2.7 | 11.1 | 9.7
COCCN1CN(S(=O)(=O)c2ccc(Cl)cc2)c2nc3ccccc3nc21 | -1.9 | -12.7 | 7.5 | -14.7 | -3.5 | . | .
